High-throughput results: PubChem, National Center for Advancing Translational Sciences (NCATS)
NPSR antag: qHTS Assay for Antagonists of the Neuropeptide S Receptor: cAMP Signal Transduction | hit rate 1% among 220,000 | AID 1461, 2008 | Potency, µM (doses to about 38.3 µM), for the others: at the highest dose activity change, negative = inhibition, most hits filed as inhibitors | CHO-NPSR cells, cAMP TR-FRET, antagonist mode; also: potency is read from the fitted curve at half-maximal effect; nearly all actives have a fitted effect of over 50% in size
Target sequence (Q6W5P4 whole entry, looked up): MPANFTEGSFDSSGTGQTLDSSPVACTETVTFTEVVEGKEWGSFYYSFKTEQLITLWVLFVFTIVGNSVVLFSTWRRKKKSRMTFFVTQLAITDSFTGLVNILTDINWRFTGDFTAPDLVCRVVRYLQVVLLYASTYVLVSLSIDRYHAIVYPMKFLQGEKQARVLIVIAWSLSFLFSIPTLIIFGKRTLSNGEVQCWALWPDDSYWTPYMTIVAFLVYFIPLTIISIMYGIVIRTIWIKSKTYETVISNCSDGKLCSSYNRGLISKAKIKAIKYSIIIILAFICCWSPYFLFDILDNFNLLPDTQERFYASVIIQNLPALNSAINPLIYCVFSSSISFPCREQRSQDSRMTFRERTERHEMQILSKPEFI
Sfp inh: qHTS Assay for Inhibitors of Bacillus subtilis Sfp phosphopantetheinyl transferase (PPTase); 4'-phosphopantetheinyl transferase ffp (Bacillus subtilis), Q9F4F7; Biochemical Sfp PPTase activity, qHTS; Potency, µM, for the others: largest response in the series, negative = inhibition, usual class: inhibitors; hit rate 3.5% among 310,000; AID 1490, 2009;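 also: the enzyme is Sfp with the accession as filed and its product quenches rhodamine fluorescence; potency is read from the fitted curve at half-maximal effect; 0% = enzyme reaction without inhibitor and -100% = no enzyme wells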
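Fluorescence-quenching assay with 15 nM Sfp, 5 uM rhodamine-CoA and 12.5 uM BHQ-2-labelled ybbR peptide in pH 7.6 Hepes/MgCl2 buffer. Enzyme was pre-incubated with compound for 15 min at room temperature. Rate was taken from the 30-min fluorescence change (525/598 nm).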
FBPA coupling cs: qHTS Assay for Inhibitors of Fructose-1,6-bisphosphate Aldolase from Giardia Lamblia: Coupling assay counterscreen | activity change, negative = inhibition, % at 58.2 µM, hits read low | AID 2472, 2010 | coupling enzyme system counterscreen, AmpLite Red fluorescence | hit rate 0.67% among 290,000; in the data active = activity change below about -30%
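Counterscreen of the coupled detection system alone, without aldolase: glyceraldehyde-3-phosphate coupling enzymes plus AmpLite Red readout. Compounds at 57.5 uM final, 10 min RT preincubation, 20 min RT reaction, fluorescence 525/598 nm.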
RGS12 GoLoco inh: qHTS Assay for Inhibitors of RGS12 GoLoco Motif Activity (Red Fluorophore); Guanine nucleotide-binding protein G(i) subunit alpha-1 (Homo sapiens), P63096; Gai1:RGS12 GoLoco peptide FP, rhodamine, 10 min; Potency, µM (highest dose often 61.6 µM), for inactives: top-dose activity, negative = inhibition, usual class: inhibitors; hit rate 0.44% among 230,000; AID 880, 2007; active = well fitted inhibition curve with a large enough effect, not every such curve was filed as active; inactive = no such curve, though single readings can be large or run the other way; also: potency is read from the fitted curve at half-maximal effect; nearly all actives have a fitted effect of over 30% in size
ALDH1A1 block: qHTS Assay for Inhibitors of Aldehyde Dehydrogenase 1 (ALDH1A1); Aldehyde dehydrogenase 1A1 (Homo sapiens), P00352; Purified ALDH1A1, NADH fluorescence, propionaldehyde substrate; Potency, µM (highest dose often 75.3 µM), without a hit: at the highest dose activity, negative = inhibition, most hits filed as inhibitors; hit rate 7.3% among 220,000; active = well fitted inhibition curve with a large enough effect, not every such curve was filed as active; inconclusive = small, poorly fitted or top-dose-only effect, or another doubt; inactive = no such curve, though single readings can be large or run the other way;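 also: potency is read from the fitted curve at half-maximal effect; plate controls were no enzyme wells and a reference inhibitor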
JMJD2E inh: qHTS Assay for Inhibitors of Human Jumonji Domain Containing 2E (JMJD2E); JMJD2E catalytic domain, FDH-coupled NADH fluorescence (FDH is formaldehyde dehydrogenase); Potency, µM (doses to about 57.1 µM), inactives show at the top dose activity change, negative = inhibition, hits mostly inhibitors; hit rate 1.6% among 230,000; AID 2147, 2009; active = well fitted inhibition curve with a large enough effect, not every such curve was filed as active; inconclusive = small, poorly fitted or top-dose-only effect, or another doubt; inactive = no such curve, though single readings can be large or run the other way;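 also: potency is read from the fitted curve at half-maximal effect; 0% = wells with enzyme and -100% = buffer wells without enzyme; nearly all actives have a fitted effect of over 50% in size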
Target sequence (B2RXH2 1-337 limits assumed): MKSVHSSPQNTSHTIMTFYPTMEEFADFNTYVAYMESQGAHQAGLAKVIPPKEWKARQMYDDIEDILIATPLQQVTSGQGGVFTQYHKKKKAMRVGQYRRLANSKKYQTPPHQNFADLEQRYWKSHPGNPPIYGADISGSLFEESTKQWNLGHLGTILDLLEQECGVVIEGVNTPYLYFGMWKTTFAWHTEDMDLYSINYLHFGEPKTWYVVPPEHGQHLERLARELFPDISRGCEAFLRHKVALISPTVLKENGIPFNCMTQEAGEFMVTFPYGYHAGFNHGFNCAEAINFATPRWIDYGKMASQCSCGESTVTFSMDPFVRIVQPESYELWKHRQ
Numbers without * were called inactive; u = inconclusive; x = no result given; [ ] = another dose, or the depositor's remark. A selection: hits, their analogues and other compounds. The true share with any hit is near 8.5%. Unless noted, calls follow the shape of the dose curve; as a rule, active = well fitted curve in the direction sought with a large enough effect; inconclusive = small, poorly fitted or top-dose-only effect, or another doubt; inactive = no such curve, though single readings can be large; an effect the other way counts as inactive or inconclusive. Unless noted, % is scaled to controls: 0 for no effect and ±100 for the full control effect.

SMILES	NPSR antag	Sfp inh	FBPA coupling cs	RGS12 GoLoco inh	ALDH1A1 block	JMJD2E inh
COc1cc(C)cc(C(=O)O)c1C1=C(O)c2cccc(O)c2C(=O)C1=O	12.3%	-6.4%	-12.1	-1.0%	x	u
COc1ccc(/C=C2/NC(=O)N(CC(=O)Nc3cccc(C)c3)C2=O)cc1O	-18.9%	-5.8%	-0.2	29.2%	5.1%	u
CCCc1[nH][nH]c(=O)c1C(c1cccc(Cl)c1)C(C#N)C#N (stereo unspecified)	-13.0%[46.1 µM]	-9.6%	-2.0	17.5%	14.1µM*	4.0%
Clc1ccc(-c2nnc3sc(-c4ccc(Br)o4)nn23)cc1	-23.0%[46.1 µM]	6.0%	-0.6	16.5%	6.4%	u
CC(=O)OC[C@@H]1O[C@H](C/C=N\OC[C@@H](O)COCc2ccco2)C=C[C@@H]1OC(C)=O	x	14.1%	4.9	x	7.8%[13.5 µM]	x
CC(=O)N=c1sc2ccccc2n1C	-2.2%[46.1 µM]	19.7%	1.0	6.7%	0.3%	7.8%
CCCCCCCCOc1ccc(C2OC34CCCCC3C(C#N)(C#N)C2(C#N)C(=N)O4)cc1 (stereo unspecified)	-18.5%[46.1 µM]	-10.2%	-6.4	28.2µM*	u	u
CC(=O)Nc1ccc(CN2CCc3c([nH]c4ccccc34)C2c2ccccn2)cc1 (stereo unspecified)	33.4%	1.1%	-9.3	-22.5%	1.2%	25.1µM*
O=C1N=C(N2CCOCC2)S/C1=C\c1ccncc1	-15.4%	0.5%	1.0	2.7%	x	-28.6%
O=C(COc1ccccc1Cc1ccccc1)NCCCN1CCOCC1	4.0%	18.1%	-2.6	4.7%	x	-6.0%
Cc1oc(-c2ccc(Cl)cc2)cc1-c1nn2c(-c3ccoc3C)nnc2s1	-12.0%[46.1 µM]	10µM*	-11.9	62.6%	20µM*	-1.4%
CC(C)COC(=O)/C(C#N)=C/c1c[nH]c2ccccc12	-13.2%[46.1 µM]	8.6%	-2.0	4.4%	u	-9.5%
CC(C)(C)CC(=O)Nc1cccc(-c2cn3cccnc3n2)c1	9.1%	18.0%	0.0	4.3%	u	u
O=C(O)c1ccc(Nc2ccc([N+](=O)[O-])c3nonc23)cc1	x	u	-0.6	x	x	x
COc1cccc(NC(=S)N(C)C2CCN(C)CC2)c1	x	2.4%	1.0	x	x	x
CCOC(=O)C1=C(C)N=c2s/c(=C/c3cccc([N+](=O)[O-])c3O)c(=O)n2C1c1cc(OC)c(OC)c(OC)c1 (stereo unspecified)	x	56.2µM*	2.5	x	x	x
c1ccc(Cc2nn3c(Cn4nnc5ccccc54)nnc3s2)cc1	-6.4%[46.1 µM]	35.5µM*	-0.2	-7.2%	25.1µM*	-4.3%
CCOc1ccc(N2C(=O)CC(N3CCN(c4ccc([N+](=O)[O-])cc4)CC3)C2=O)cc1 (stereo unspecified)	x	-12.7%	1.3	x	x	x
COc1ccc(-n2cc(CNCc3cnc4ccccn34)c(-c3cccc(F)c3)n2)cc1	u	u	0.5	9.5%	u	u
COCCn1c(SCC(=O)c2ccccc2)nc2ccccc2c1=O	24.2%	-9.6%	7.6	13.7%	17.8µM*	1.9%
O=C(O)c1sccc1S(=O)(=O)Nc1ccc(Cl)cc1	x	25.6%	-3.3	-8.8%	-0.1%	-23.1%
Cc1ccc(S(=O)(=O)N2CCOC2CNC(=O)C(=O)NCCCN2CCOCC2)cc1 (stereo unspecified)	x	22.1%	x	x	x	x
Cc1nc(C)c(-c2ccc(SCC(=O)Nc3cccc(Cl)c3C)nn2)s1	x	2.5%	x	x	x	x
COC(=O)CC1C(=O)NCCN1C(=O)c1ccc(Cl)cc1 (stereo unspecified)	x	-16.0%	4.2	x	x	x
CCCCc1cc(=O)oc2cc(OCC(=O)NCCN3CCOCC3)ccc12	x	11.4%	-0.2	x	x	x
SMILES	NPSR antag	Sfp inh	FBPA coupling cs	RGS12 GoLoco inh	ALDH1A1 block	JMJD2E inh
O=S(=O)(Nc1nc2c(s1)CCCC2)c1ccc(Br)cc1	-5.9%[46.1 µM]	8.8%	8.7	1.0%	12.6µM*	4.8%
COc1ccc(-c2n[nH]c(=S)n2-c2ccc(Br)cc2)cc1OC	x	-1.4%	12.5	x	x	x
Cc1cc(OCc2cc(C(=O)NCCN3CCCCC3CO)no2)cc(C)c1Cl (stereo unspecified)	x	-15.5%	x	x	x	x
Cc1ncoc1C(=O)N1CCCC(C(=O)c2ccc(Oc3ccccc3)cc2)C1 (stereo unspecified)	36.1%	-23.3%	1.7	-2.1%	2.82µM*	3.9%
CC(C)CSc1nc2c(c(=O)[nH]c(=O)n2C)n1CC(O)COc1cccc2ccccc12 (stereo unspecified)	u	28.2µM*	3.0	-2.3%	17.8µM*	4.4%
CCOC(=O)c1sc(NC(=O)CSc2n[nH]c(-c3ccncc3)n2)c(C#N)c1C	-25.0%[46.1 µM]	2.3%	4.4	23.5%	35.5µM*	u
CCOC(=O)CSc1nnc(-c2ccoc2C)n1-c1ccc(OCC)cc1	-18.9%[46.1 µM]	56.2µM*	0.3	x	-9.9%	-1.8%
Oc1cccc2ccc(/C=C/c3ccccc3Cl)nc12	x	8.8%	-5.3	x	x	x
CCc1cccc(NC(=O)C2CCCN(S(=O)(=O)c3cccnc3)C2)c1 (stereo unspecified)	x	12.9%	x	x	x	x
COC(C/C=C\[C@@H](O)COCc1ccccc1)OC	19.4%	7.8%	4.4	-2.8%	x	-5.6%
CC1CCN(C(c2ccc(N(C)C)cc2)c2nnnn2C(C)(C)C)CC1 (stereo unspecified)	-0.9%[46.1 µM]	20µM*	1.2	-17.5%	u	u
O=C(C1=C(O)C(=O)N(Cc2ccco2)C1c1cccs1)c1cccs1 (stereo unspecified)	-13.6%	-63.5%	6.7	6.7%	u	-1.7%
COc1ccc(CCNc2oc(Cc3cccc4ccccc34)nc2C#N)cc1OC	-21.1%[46.1 µM]	14.0%	-5.3	86.3%	7.08µM*	1.9%
COC(=O)C(NC(=O)c1ccccc1C(=O)O)c1ccc2ccccc2c1 (stereo unspecified)	x	7.2%	0.8	x	x	x
COc1ccc(C(=O)N2CCCCCC2)cc1S(=O)(=O)N1CCOCC1	x	6.4%	1.2	x	x	x
COC(=O)c1sc(=S)n(-c2cc(F)ccc2F)c1N	15.9%[46.1 µM]	50.1µM*	0.6	6.3%	25.1µM*	-12.3%
